The nature of test [1]: NCI Yeast Anticancer Drug Screen. Data for the rad50 strain (AID 155).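 Also: 0% = growth of vehicle-only cultures of the same strain.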 The settings on record: S. cerevisiae rad50 strain growth inhibition, stronger effect = higher value. In short, it runs like this:
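Cells are treated with compound, grown, and their growth is then scored against vehicle-only cultures of the same repair-deficient yeast strain.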

The nature of test [2]: NCI Yeast Anticancer Drug Screen. Data for the mec2-1 strain (AID 157). The settings on record: S. cerevisiae mec2-1 strain, stronger effect = higher value. In short, it runs like this: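 Compounds were applied to mec2-1 yeast cells. Their growth was then compared with that of vehicle-treated cultures to give growth inhibition.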
A short description of test [3]: NCI Yeast Anticancer Drug Screen. Data for the sgs1 mgt1 strain (AID 161).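 Also: 0% = growth of cultures given vehicle only.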 The settings on record: S. cerevisiae sgs1 mgt1 strain, stronger effect = higher value. In short, it runs like this:
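Growth of a repair-deficient yeast mutant was monitored after compound treatment and expressed as inhibition relative to vehicle-treated cultures.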

Test [4] can be described thus: NCI Yeast Anticancer Drug Screen. Data for the cln2 rad14 strain (AID 165).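 Also: 0% = growth equal to vehicle treated cultures.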 The settings on record: S. cerevisiae cln2 rad14 strain, stronger effect = higher value. In short, it runs like this:
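Strain: cln2 rad14 yeast, altered in cell cycle control and DNA damage repair. Read-out: growth inhibition vs vehicle.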

Test [5] can be described thus: NCI Yeast Anticancer Drug Screen. Data for the bub3 strain (AID 167). The settings on record: S. cerevisiae bub3 mutant strain, stronger effect = higher value. The essentials: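 Part of a panel of yeast mutants defective in DNA damage repair or cell cycle regulation. Each strain is grown with compound, and inhibition is calculated relative to solvent-treated cultures.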
The nature of test [6]: NCI Yeast Anticancer Drug Screen. Data for the mlh1 rad18 strain (AID 175). Particulars: S. cerevisiae mlh1 rad18 strain growth inhibition, stronger effect = higher value. The essentials: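 A repair-deficient yeast strain is exposed to test compound, and growth is scored relative to vehicle-treated controls.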
Where [7] appears, read: at 5.0 µM (retest, dose inferred, filed as 0.5).
[8] abbreviates: at 50.0 µM (retest, dose inferred, filed as 5.0).

The structures appear in SMILES notation. This is part of a sample that, as a whole, favours compounds with a hit. Of some 79,000 tested, about 15% had one in any assay. A number with no mark means an inactive call. Calls of active or inactive are those of the source. Rule as the data show it: active = growth inhibition above about 70%; inactive = the rest.

For the compound `CCCCC(CSC#N)SC#N` (stereo not given), the growth inhibition in test [1] (setting [7]) is 14%; in test [1] (setting [8]) it was 98% (active); in test [1] (at 50.0 µM), 99% (active); in test [2] (setting [7]) it was 14%; in test [2] (setting [8]) it was 98% (active); in test [2] (at 50.0 µM), 98.3% (active). Also, the growth inhibition was 12% in test [3] (setting [7]); 97% (active) in test [3] (setting [8]); 97.2% (active) in test [3] (at 50.0 µM); 3% in test [4] (setting [7]); 95% (active) in test [4] (setting [8]); 97.2% (active) in test [4] (at 50.0 µM). The growth inhibition was 16% in test [5] (setting [7]); 97% (active) in test [5] (setting [8]); 98% (active) in test [5] (at 50.0 µM); 24% in test [6] (setting [7]); 98% (active) in test [6] (setting [8]); 98.3% (active) in test [6] (at 50.0 µM).

With `CC(C)CCN(CCC(C)C)C(=S)Nc1ccccc1`, the growth inhibition in test [1] (setting [7]) is -13%; in test [1] (setting [8]), 87% (active); in test [1] (at 50.0 µM) it was 92.7% (active); in test [2] (setting [7]) it was 6%; in test [2] (setting [8]), 93% (active); in test [2] (at 50.0 µM) it was 89.2% (active). The growth inhibition in test [3] (setting [7]) is -20%; in test [3] (setting [8]), 89% (active); in test [3] (at 50.0 µM), 86.8% (active); in test [4] (setting [7]), -22%; in test [4] (setting [8]) it was 89% (active); in test [4] (at 50.0 µM), 90.8% (active). Also, the growth inhibition is -7% in test [5] (setting [7]); 94% (active) in test [5] (setting [8]); 92% (active) in test [5] (at 50.0 µM); -7% in test [6] (setting [7]); 94% (active) in test [6] (setting [8]); 92.5% (active) in test [6] (at 50.0 µM).

Turning to `CCC(C)NCCNc1cc(OC)cc2cccnc12` (stereo not given), the growth inhibition is 10% in test [1] (setting [7]); 13% in test [1] (setting [8]); 42.9% in test [1] (at 50.0 µM); 1% in test [2] (setting [7]); 0% in test [2] (setting [8]); 27% in test [2] (at 50.0 µM). The growth inhibition in test [3] (setting [7]) was 7%; in test [3] (setting [8]), 10%; in test [3] (at 50.0 µM), 21%; in test [4] (setting [7]), 16%; in test [4] (setting [8]) it was -5%; in test [4] (at 50.0 µM), -26.6%. In addition, the growth inhibition in test [5] (setting [7]) is -1%; in test [5] (setting [8]), -1%; in test [5] (at 50.0 µM) it was 35%; in test [6] (setting [7]), 10%; in test [6] (setting [8]) it was 33%; in test [6] (at 50.0 µM), 51.1%.

On to `N#Cc1ccccc1NC1OCC(O)C(O)C1O` (stereo not given), for which the growth inhibition in test [1] (setting [7]) was -149%; in test [1] (setting [8]) it was -139%; in test [1] (at 50.0 µM), 0.45%; in test [2] (setting [7]) it was -45%; in test [2] (setting [8]) it was -45%; in test [2] (at 50.0 µM) it was -3.35%. In addition, the growth inhibition in test [3] (setting [7]) is -61%; in test [3] (setting [8]), -79%; in test [3] (at 50.0 µM), 10.6%; in test [4] (setting [7]), -58%; in test [4] (setting [8]), -53%; in test [4] (at 50.0 µM), 16.1%. The growth inhibition is -67% in test [5] (setting [7]); -74% in test [5] (setting [8]); 7.2% in test [5] (at 50.0 µM); -145% in test [6] (setting [7]); -105% in test [6] (setting [8]); -3.35% in test [6] (at 50.0 µM).

Take `CC(=O)OCCC1=CCC2CC1C2(C)C` (stereo not given): the growth inhibition in test [1] (setting [7]) was -2%; in test [1] (setting [8]), 2%; in test [1] (at 50.0 µM), -22.6%; in test [2] (setting [7]), -40%; in test [2] (setting [8]), 4%; in test [2] (at 50.0 µM) it was 7.2%. Moreover, the growth inhibition in test [3] (setting [7]) was -3%; in test [3] (setting [8]) it was 4%; in test [3] (at 50.0 µM) it was -12.8%; in test [4] (setting [7]) it was -6%; in test [4] (setting [8]) it was -7%; in test [4] (at 50.0 µM), 23.4%. Besides, the growth inhibition in test [5] (setting [7]) was -10%; in test [5] (setting [8]), -5%; in test [5] (at 50.0 µM), -16.2%; in test [6] (setting [7]), -3%; in test [6] (setting [8]), 3%; in test [6] (at 50.0 µM) it was -10.7%.

In the case of `O=c1oc2ccccc2c(O)c1/C=N/C(=S)NCc1ccccc1`, the growth inhibition in test [1] (setting [7]) was -28%; in test [1] (setting [8]), -15%; in test [1] (at 50.0 µM), 83.8% (active); in test [2] (setting [7]), -11%; in test [2] (setting [8]) it was -18%; in test [2] (at 50.0 µM) it was 85.8% (active). The growth inhibition was -19% in test [3] (setting [7]); -19% in test [3] (setting [8]); 87.3% (active) in test [3] (at 50.0 µM); -19% in test [4] (setting [7]); 10% in test [4] (setting [8]); 76.2% (active) in test [4] (at 50.0 µM). Besides, the growth inhibition in test [5] (setting [7]) is -19%; in test [5] (setting [8]), 2%; in test [5] (at 50.0 µM) it was 78.3% (active); in test [6] (setting [7]), -36%; in test [6] (setting [8]), -12%; in test [6] (at 50.0 µM), -42.5%.

Take `O=[N+]([O-])c1ccc(-c2nc3c(o2)CCC3)cc1`: the growth inhibition in test [1] (setting [7]) is -85%; in test [1] (setting [8]), -83%; in test [1] (at 50.0 µM), 9.15%; in test [2] (setting [7]), -15%; in test [2] (setting [8]), -15%; in test [2] (at 50.0 µM), -2.9%. In addition, the growth inhibition is -22% in test [3] (setting [7]); -22% in test [3] (setting [8]); 6.4% in test [3] (at 50.0 µM); -57% in test [4] (setting [7]); -62% in test [4] (setting [8]); 25.1% in test [4] (at 50.0 µM). Further, the growth inhibition in test [5] (setting [7]) was -72%; in test [5] (setting [8]), -82%; in test [5] (at 50.0 µM), -4.6%; in test [6] (setting [7]), -92%; in test [6] (setting [8]) it was -61%; in test [6] (at 50.0 µM), 3.25%.

Regarding `COc1ccc(NNC(=O)c2ccccc2)cc1`, the growth inhibition in test [1] (setting [7]) is 29%; in test [1] (setting [8]), 97% (active); in test [1] (at 50.0 µM), 96.3% (active); in test [2] (setting [7]) it was 9%; in test [2] (setting [8]) it was 95% (active); in test [2] (at 50.0 µM), 97.5% (active). Also, the growth inhibition in test [3] (setting [7]) was 13%; in test [3] (setting [8]) it was 98% (active); in test [3] (at 50.0 µM), 96.3% (active); in test [4] (setting [7]), 3%; in test [4] (setting [8]) it was 97% (active); in test [4] (at 50.0 µM) it was 96.8% (active). Besides, the growth inhibition in test [5] (setting [7]) was -9%; in test [5] (setting [8]), 98% (active); in test [5] (at 50.0 µM), 98.2% (active); in test [6] (setting [7]) it was 13%; in test [6] (setting [8]), 98% (active); in test [6] (at 50.0 µM) it was 97.7% (active).

`COc1cc[c]([Sn]([O][Sn]([Cl])([c]2ccc(OC)cc2)[c]2ccc(OC)cc2)[c]2ccc(OC)cc2)cc1`: the growth inhibition is 47% in test [1] (setting [7]); 95% (active) in test [1] (setting [8]); 27.7% in test [1] (at 50.0 µM); 31% in test [2] (setting [7]); 86% (active) in test [2] (setting [8]); 32.9% in test [2] (at 50.0 µM). Moreover, the growth inhibition in test [3] (setting [7]) was 58%; in test [3] (setting [8]), 98% (active); in test [3] (at 50.0 µM), 69.8%; in test [4] (setting [7]), 28%; in test [4] (setting [8]) it was 88% (active); in test [4] (at 50.0 µM), 53.5%. The growth inhibition in test [5] (setting [7]) is 50%; in test [5] (setting [8]), 96% (active); in test [5] (at 50.0 µM) it was 71.3% (active); in test [6] (setting [7]), 55%; in test [6] (setting [8]) it was 94% (active); in test [6] (at 50.0 µM) it was 73.7% (active).

On to `ON(Cc1ccccc1)C(=S)c1ccccc1`, for which the growth inhibition in test [1] (setting [7]) is 23%; in test [1] (setting [8]), 98% (active); in test [1] (at 50.0 µM), 91.3% (active); in test [2] (setting [7]) it was 19%; in test [2] (setting [8]), 99% (active); in test [2] (at 50.0 µM), 92.8% (active). In addition, the growth inhibition was 24% in test [3] (setting [7]); 98% (active) in test [3] (setting [8]); 91.5% (active) in test [3] (at 50.0 µM); 1% in test [4] (setting [7]); 92% (active) in test [4] (setting [8]); 89.3% (active) in test [4] (at 50.0 µM). The growth inhibition in test [5] (setting [7]) is 31%; in test [5] (setting [8]), 98% (active); in test [5] (at 50.0 µM), 89% (active); in test [6] (setting [7]), 25%; in test [6] (setting [8]), 98% (active); in test [6] (at 50.0 µM), 90.7% (active).

Values taken from PubChem BioAssay (NCI).
